Measured values: paper PMC7862700, “An all-to-all approach to the identification of sequence-specific readers for epigenetic DNA modifications on cytosine”

What was measured:
Experiment in all cases: DAPPL (digital affinity profiling via proximity ligation, sequencing); 10 mM Tris-HCl pH 7.5, 50 mM NaCl, 1 mM DTT, 4% glycerol, room temperature, 30 min; GST-TFs on glutathione beads, 16-mer random dsDNA library, 0.1% formaldehyde crosslink after washing; high values mean tight binding
Conditions in all cases: protein: recombinant; tags: N-terminal GST; dsDNA, one strand shown
FLI1 = target: T1, FLI1 (Homo sapiens, UniProt Q01543 1-452)
T1 sequence: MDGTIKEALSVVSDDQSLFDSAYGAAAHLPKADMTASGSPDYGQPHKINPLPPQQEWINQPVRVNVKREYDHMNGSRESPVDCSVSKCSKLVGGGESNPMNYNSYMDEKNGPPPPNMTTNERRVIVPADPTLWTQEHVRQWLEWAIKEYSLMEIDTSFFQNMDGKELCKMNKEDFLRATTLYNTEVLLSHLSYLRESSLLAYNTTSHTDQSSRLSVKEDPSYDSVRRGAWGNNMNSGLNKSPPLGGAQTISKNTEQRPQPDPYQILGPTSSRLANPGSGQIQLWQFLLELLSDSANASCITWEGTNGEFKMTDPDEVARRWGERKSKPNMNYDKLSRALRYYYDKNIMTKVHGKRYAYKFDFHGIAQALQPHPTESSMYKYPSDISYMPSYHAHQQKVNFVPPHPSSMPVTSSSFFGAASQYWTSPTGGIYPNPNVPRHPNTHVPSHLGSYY
How it was run: (§1)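 Human transcription factors carrying a GST fusion were produced in yeast, bound to glutathione beads, tagged with DNA barcodes and pooled together with a tag-only sample. Each pool was held with 200 nmole of a random double-stranded 16-mer DNA library in Tris/NaCl/DTT/glycerol buffer for 30 min at room temperature, then washed, crosslinked in 0.1% formaldehyde, proximity-ligated with BsaI/T4 ligase (1 h, 37 °C), PCR-amplified and sequenced on an Illumina NextSeq500. Binding signal is the read frequency of each hexamer for a given factor divided by its frequency in the tag-only sample.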

ELK1 = target: T2, ELK1 (Homo sapiens, UniProt P19419 1-428)
T2 sequence: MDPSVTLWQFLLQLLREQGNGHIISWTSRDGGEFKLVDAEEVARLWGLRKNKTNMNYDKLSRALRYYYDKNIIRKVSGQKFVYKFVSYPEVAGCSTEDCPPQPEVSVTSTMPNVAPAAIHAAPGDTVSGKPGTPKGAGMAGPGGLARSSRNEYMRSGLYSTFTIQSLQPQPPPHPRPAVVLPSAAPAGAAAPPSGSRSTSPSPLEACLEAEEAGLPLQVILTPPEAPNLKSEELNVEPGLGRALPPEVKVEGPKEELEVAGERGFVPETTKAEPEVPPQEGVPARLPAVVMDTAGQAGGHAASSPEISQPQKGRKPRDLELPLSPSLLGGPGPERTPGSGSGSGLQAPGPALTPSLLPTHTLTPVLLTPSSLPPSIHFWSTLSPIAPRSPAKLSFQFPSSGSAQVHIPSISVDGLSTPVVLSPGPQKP
How it was run: as §1

GABPA = target: T3, GABPA (Homo sapiens, UniProt Q06546 1-454)
T3 sequence: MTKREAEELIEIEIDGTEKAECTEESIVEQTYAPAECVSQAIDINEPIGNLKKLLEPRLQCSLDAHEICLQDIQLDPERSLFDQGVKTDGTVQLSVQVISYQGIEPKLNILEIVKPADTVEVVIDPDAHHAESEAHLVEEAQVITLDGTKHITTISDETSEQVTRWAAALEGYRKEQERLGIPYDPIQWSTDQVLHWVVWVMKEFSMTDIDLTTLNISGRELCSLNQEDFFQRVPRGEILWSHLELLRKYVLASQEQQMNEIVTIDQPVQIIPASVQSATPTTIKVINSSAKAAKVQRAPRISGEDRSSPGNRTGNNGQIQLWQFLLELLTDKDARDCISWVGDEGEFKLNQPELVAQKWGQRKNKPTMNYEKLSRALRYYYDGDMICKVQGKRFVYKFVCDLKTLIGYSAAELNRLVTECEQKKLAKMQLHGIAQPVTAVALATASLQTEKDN
How it was run: as §1

ELF1 = ELF1 (Homo sapiens, UniProt P32519 1-619)
How it was run: as §1

EHF = target: T4, EHF (Homo sapiens, UniProt Q9NZC4 1-300)
T4 sequence: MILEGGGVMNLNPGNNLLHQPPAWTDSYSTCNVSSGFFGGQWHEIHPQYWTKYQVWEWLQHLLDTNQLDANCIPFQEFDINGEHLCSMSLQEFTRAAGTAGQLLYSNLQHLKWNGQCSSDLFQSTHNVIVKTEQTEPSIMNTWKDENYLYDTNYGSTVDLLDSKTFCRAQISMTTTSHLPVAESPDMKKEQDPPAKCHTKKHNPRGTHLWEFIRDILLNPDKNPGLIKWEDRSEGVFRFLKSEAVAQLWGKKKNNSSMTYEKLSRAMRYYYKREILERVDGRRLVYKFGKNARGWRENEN
How it was run: as §1

SPI1 = SPI1 (Homo sapiens, UniProt P17947 1-270)
How it was run: as §1

SPIB = SPIB (Homo sapiens, UniProt Q01892 1-262)
How it was run: as §1

ETV5 = ETV5 (Homo sapiens, UniProt P41161 1-510)
How it was run: as §1

SPIC = target: T5, SPIC (Homo sapiens, UniProt Q8N5J4 1-248)
T5 sequence: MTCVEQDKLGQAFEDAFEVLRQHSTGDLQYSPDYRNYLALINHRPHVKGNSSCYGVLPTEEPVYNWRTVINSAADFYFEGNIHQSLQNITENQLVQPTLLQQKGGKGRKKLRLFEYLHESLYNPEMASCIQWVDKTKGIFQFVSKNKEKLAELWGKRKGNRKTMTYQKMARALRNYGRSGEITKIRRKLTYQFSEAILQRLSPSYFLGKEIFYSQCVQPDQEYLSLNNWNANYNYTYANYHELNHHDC
How it was run: as §1

ELF4 = ELF4 (Homo sapiens, UniProt Q99607 1-663)
How it was run: as §1

ETV1 = ETV1 (Homo sapiens, UniProt P50549 1-477)
How it was run: as §1

ERF = target: T6, ERF (Homo sapiens, UniProt P50548 1-548)
T6 sequence: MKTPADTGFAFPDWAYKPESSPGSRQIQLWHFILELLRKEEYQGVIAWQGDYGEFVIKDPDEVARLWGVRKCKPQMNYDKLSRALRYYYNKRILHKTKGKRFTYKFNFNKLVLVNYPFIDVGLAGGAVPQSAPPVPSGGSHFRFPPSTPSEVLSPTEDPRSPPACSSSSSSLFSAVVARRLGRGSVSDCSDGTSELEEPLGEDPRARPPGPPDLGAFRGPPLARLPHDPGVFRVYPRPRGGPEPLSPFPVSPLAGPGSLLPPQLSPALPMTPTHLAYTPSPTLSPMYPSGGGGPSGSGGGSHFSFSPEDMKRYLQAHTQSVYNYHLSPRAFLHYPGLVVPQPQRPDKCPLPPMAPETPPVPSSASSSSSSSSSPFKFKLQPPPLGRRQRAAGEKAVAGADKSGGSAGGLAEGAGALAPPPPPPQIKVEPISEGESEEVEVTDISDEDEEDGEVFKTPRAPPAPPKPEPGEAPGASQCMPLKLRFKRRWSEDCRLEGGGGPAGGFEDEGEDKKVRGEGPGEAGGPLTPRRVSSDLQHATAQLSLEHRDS
How it was run: as §1

ETS2 = target: T7, ETS2 (Homo sapiens, UniProt P15036 1-469)
T7 sequence: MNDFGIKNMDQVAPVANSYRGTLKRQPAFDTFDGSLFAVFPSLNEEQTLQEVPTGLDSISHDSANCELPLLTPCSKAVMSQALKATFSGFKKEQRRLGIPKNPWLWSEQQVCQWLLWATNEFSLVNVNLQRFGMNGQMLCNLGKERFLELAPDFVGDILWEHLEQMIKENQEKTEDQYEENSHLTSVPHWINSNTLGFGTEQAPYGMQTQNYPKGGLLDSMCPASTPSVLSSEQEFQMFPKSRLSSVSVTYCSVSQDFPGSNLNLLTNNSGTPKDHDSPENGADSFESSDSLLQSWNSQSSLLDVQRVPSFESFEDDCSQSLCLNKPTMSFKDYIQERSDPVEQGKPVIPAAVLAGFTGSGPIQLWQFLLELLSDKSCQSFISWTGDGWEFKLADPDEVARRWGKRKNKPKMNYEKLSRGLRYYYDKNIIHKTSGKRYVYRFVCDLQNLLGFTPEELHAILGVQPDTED
How it was run: as §1

SPDEF = target: T8, SPDEF (Homo sapiens, UniProt O95238 1-335)
T8 sequence: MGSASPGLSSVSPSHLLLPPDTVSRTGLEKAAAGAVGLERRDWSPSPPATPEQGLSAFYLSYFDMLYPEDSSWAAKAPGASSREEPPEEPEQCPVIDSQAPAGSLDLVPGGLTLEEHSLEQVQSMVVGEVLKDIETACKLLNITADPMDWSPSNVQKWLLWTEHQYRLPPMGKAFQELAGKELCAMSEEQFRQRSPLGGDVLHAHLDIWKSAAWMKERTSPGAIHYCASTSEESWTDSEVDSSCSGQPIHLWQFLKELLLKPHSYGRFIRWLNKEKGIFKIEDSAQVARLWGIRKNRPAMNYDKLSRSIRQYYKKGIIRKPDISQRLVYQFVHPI
How it was run: as §1

ETV6 = ETV6 (Homo sapiens, UniProt P41212 1-452)
How it was run: as §1

ERG = target: T9, ERG (Homo sapiens, UniProt P11308 1-479)
T9 sequence: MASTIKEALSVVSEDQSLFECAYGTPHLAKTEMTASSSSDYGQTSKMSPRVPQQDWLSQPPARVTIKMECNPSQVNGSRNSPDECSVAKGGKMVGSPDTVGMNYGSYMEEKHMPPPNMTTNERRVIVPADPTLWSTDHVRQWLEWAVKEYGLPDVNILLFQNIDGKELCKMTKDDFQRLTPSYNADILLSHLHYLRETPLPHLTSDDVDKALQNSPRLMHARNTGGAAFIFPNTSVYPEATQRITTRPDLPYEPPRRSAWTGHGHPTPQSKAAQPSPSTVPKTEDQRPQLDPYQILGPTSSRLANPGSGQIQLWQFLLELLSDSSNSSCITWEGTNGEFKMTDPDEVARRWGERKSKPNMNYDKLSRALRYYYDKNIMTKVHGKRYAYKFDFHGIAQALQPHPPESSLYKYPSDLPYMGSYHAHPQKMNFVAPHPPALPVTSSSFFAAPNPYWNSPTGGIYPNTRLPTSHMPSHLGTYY
How it was run: as §1

ELK3 = target: T10, ELK3 (Homo sapiens, UniProt P41970 1-407)
T10 sequence: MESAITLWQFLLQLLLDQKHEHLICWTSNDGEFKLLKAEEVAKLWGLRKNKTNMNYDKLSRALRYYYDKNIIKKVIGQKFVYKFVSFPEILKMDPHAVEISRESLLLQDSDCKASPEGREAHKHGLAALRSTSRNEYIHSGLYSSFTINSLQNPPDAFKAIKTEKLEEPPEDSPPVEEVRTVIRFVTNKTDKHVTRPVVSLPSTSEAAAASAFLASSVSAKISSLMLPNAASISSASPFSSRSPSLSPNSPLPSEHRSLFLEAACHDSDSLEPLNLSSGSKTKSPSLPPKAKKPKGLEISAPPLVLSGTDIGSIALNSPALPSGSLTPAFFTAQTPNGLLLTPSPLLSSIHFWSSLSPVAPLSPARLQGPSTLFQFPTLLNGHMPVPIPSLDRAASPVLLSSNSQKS
How it was run: as §1

FEV = target: T11, FEV (Homo sapiens, UniProt Q99581 1-238)
T11 sequence: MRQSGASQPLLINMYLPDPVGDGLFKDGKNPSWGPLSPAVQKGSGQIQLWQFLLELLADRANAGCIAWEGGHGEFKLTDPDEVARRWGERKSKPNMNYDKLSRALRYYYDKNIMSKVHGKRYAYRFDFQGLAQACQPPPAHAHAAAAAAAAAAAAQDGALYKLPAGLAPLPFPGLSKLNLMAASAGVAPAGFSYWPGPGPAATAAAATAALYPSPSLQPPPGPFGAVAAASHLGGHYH
How it was run: as §1

ETV3 = target: T12, ETV3 (Homo sapiens, UniProt P41162-2 1-143)
T12 sequence: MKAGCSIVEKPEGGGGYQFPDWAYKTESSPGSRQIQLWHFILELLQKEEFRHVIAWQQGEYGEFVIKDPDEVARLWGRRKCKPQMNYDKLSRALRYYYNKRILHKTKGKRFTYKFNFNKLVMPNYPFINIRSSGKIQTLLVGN
How it was run: as §1

ELF4, sequence (Q99607 whole entry): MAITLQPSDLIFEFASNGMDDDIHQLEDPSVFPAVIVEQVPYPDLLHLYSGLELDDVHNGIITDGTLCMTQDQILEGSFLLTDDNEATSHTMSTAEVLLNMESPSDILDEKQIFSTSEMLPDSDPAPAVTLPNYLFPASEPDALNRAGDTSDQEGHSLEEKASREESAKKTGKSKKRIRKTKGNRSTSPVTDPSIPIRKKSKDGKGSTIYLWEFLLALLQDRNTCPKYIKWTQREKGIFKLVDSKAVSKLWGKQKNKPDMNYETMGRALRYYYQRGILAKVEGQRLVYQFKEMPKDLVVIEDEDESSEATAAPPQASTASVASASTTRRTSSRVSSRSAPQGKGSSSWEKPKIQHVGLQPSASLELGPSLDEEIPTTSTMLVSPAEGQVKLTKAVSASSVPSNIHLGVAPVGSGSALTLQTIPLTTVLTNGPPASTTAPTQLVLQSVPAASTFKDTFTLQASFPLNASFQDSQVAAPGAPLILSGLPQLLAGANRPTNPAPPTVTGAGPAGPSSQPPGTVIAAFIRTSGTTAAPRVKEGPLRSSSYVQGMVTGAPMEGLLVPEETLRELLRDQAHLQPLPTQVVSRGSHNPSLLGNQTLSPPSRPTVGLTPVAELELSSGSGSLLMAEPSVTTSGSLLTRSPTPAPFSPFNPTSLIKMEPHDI
ETV1, sequence (P50549 whole entry): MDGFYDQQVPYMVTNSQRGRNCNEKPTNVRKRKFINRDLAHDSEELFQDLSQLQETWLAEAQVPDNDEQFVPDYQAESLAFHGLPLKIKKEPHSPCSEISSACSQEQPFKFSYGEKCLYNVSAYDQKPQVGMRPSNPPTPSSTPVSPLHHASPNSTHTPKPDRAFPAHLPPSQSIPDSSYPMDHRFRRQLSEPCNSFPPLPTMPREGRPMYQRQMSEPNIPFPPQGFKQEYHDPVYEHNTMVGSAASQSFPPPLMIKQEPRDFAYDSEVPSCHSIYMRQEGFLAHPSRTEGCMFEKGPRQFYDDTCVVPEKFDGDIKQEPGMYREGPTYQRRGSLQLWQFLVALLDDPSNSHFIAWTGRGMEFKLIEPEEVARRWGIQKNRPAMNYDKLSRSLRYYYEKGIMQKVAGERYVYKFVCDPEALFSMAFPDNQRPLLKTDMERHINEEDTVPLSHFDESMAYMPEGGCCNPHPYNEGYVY
ELF1, sequence (P32519 whole entry): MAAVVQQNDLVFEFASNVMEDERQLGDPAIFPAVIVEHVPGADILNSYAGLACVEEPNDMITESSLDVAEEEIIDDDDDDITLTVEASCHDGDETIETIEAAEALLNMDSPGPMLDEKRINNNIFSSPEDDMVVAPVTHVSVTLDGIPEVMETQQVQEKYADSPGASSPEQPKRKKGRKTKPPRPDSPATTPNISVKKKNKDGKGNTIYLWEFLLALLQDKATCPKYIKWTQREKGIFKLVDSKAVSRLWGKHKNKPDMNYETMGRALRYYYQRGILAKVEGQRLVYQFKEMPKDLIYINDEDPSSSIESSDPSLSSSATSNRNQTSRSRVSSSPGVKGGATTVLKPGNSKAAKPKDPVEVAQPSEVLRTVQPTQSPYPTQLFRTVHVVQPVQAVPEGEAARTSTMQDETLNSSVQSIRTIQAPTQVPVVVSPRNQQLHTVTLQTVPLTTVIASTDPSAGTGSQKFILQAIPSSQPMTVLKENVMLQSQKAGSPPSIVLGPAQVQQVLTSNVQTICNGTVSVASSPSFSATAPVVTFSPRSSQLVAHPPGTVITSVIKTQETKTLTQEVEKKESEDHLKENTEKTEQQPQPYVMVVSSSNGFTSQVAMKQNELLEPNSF
ETV6, sequence (P41212 whole entry): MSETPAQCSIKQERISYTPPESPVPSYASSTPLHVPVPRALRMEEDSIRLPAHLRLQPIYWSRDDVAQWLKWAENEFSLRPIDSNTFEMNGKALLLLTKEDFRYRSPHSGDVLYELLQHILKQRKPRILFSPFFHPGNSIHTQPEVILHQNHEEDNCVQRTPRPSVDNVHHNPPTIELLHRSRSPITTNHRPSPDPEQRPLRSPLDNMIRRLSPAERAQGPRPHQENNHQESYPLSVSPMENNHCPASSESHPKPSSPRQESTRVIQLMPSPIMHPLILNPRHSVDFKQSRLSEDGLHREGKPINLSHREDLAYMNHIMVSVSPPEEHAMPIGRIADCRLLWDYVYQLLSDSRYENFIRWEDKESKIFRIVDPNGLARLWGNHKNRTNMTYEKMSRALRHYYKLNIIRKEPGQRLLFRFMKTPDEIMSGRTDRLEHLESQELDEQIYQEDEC
ETV5, sequence (P41161 whole entry): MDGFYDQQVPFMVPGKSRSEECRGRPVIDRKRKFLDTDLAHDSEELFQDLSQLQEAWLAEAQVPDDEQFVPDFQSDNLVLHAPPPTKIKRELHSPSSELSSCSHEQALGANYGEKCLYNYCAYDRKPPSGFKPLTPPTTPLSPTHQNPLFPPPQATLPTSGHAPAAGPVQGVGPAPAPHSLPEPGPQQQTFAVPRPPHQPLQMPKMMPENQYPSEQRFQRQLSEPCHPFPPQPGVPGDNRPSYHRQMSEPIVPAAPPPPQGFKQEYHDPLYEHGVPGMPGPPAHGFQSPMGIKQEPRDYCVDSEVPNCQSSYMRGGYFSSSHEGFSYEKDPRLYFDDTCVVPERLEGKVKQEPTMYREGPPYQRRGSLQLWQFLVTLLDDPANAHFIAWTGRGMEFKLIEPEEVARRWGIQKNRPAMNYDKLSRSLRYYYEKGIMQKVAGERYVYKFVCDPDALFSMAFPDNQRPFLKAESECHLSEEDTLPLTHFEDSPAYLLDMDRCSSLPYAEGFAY
SPIB, sequence (Q01892 whole entry): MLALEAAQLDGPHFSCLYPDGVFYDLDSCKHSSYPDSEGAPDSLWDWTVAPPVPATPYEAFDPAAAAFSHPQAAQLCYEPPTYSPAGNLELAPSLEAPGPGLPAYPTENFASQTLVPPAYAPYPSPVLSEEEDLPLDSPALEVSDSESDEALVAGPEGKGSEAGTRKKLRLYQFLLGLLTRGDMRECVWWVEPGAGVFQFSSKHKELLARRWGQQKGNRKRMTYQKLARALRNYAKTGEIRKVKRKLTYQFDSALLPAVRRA

Sequence | binding signal (FLI1) | binding signal (ELK1) | binding signal (GABPA) | binding signal (ELF1) | binding signal (EHF) | binding signal (SPI1) | binding signal (SPIB) | binding signal (ETV5) | binding signal (SPIC) | binding signal (ELF4) | binding signal (ETV1) | binding signal (ERF) | binding signal (ETS2) | binding signal (SPDEF) | binding signal (ETV6) | binding signal (ERG) | binding signal (ELK3) | binding signal (FEV) | binding signal (ETV3)
TCGTCA | 1.05 fold enrichment (6-mer frequency, TF over GST control) | 1.09 fold enrichment (6-mer frequency, TF over GST control) | 1.06 fold enrichment (6-mer frequency, TF over GST control) | 1.04 fold enrichment (6-mer frequency, TF over GST control) | 1.02 fold enrichment (6-mer frequency, TF over GST control) | 1.02 fold enrichment (6-mer frequency, TF over GST control) | 1.04 fold enrichment (6-mer frequency, TF over GST control) | 1.04 fold enrichment (6-mer frequency, TF over GST control) | 1.15 fold enrichment (6-mer frequency, TF over GST control) | 1.11 fold enrichment (6-mer frequency, TF over GST control) | 1.09 fold enrichment (6-mer frequency, TF over GST control) | 1.06 fold enrichment (6-mer frequency, TF over GST control) | 1.1 fold enrichment (6-mer frequency, TF over GST control) | 1.06 fold enrichment (6-mer frequency, TF over GST control) | 1.03 fold enrichment (6-mer frequency, TF over GST control) |  |  |  | 
GTGTCC | 1.03 fold enrichment (6-mer frequency, TF over GST control) | 1.07 fold enrichment (6-mer frequency, TF over GST control) | 1.1 fold enrichment (6-mer frequency, TF over GST control) | 1.1 fold enrichment (6-mer frequency, TF over GST control) | 1.08 fold enrichment (6-mer frequency, TF over GST control) | 1.08 fold enrichment (6-mer frequency, TF over GST control) | 1.13 fold enrichment (6-mer frequency, TF over GST control) | 1.16 fold enrichment (6-mer frequency, TF over GST control) | 1.2 fold enrichment (6-mer frequency, TF over GST control) | 1.08 fold enrichment (6-mer frequency, TF over GST control) | 1.02 fold enrichment (6-mer frequency, TF over GST control) | 1.06 fold enrichment (6-mer frequency, TF over GST control) | 1.16 fold enrichment (6-mer frequency, TF over GST control) | 1.34 fold enrichment (6-mer frequency, TF over GST control) | 1.02 fold enrichment (6-mer frequency, TF over GST control) | 1.13 fold enrichment (6-mer frequency, TF over GST control) | 1.05 fold enrichment (6-mer frequency, TF over GST control) | 1.1 fold enrichment (6-mer frequency, TF over GST control) | 1.2 fold enrichment (6-mer frequency, TF over GST control)
